Several values for one entry are separate records, joined by “and”; a condition that tells them apart may be missing. Equal entries are not always repeated. About 2,000 (36%) of roughly 5,500 compounds were called active. About 18% were inconclusive and are not listed. No stated cut-off is given here; in the data, active means normalized growth mostly below about 0.91 (no sharp cut-off); inconclusive means no clear call, values can overlap the other calls; inactive means mostly above about 0.92. The list shows a part of the results.
Assay: chemical genetic growth profiling, strain panel (AID 1159580);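 further: tested at 20 µM; growth read once vehicle control cultures reached saturation at 30 °C; 1 = growth at the plate median or of vehicle wells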
Conditions: S. cerevisiae deletion strains, growth OD

Measured: normalized growth

CC(CCC(=O)O)[C@H]1CCC2C3C[C@H](O)[C@@H]4C[C@H](O)CC[C@]4(C)C3CC[C@@]21C (stereo partly specified)
inactive: locus YAL021C, strain ccr4, stronger effect = lower value 0.977 | locus YAL026C, strain drs2, stronger effect = lower value 1.01 | locus YAL030W, strain snc1, stronger effect = lower value 0.984 | locus YBL061C, strain skt5, stronger effect = lower value 0.989 | locus YBR009C, strain hhf1, stronger effect = lower value 0.97 | locus YBR021W, strain FUR4, stronger effect = lower value 1.01 | locus YBR023C, strain chs3, stronger effect = lower value 0.982 | locus YBR171W, strain sec66, stronger effect = lower value 0.996 | locus YBR229C, strain ROT2, stronger effect = lower value 1.02 | locus YBR231C, strain swc5, stronger effect = lower value 1.01 | locus YBR279W, strain paf1, stronger effect = lower value 1 | locus YCL011C, strain gbp2, stronger effect = lower value 0.97 | locus YCL016C, strain dcc1, stronger effect = lower value 0.96 | locus YCL029C, strain bik1, stronger effect = lower value 1.04 | locus YCL069W, strain vba3, stronger effect = lower value 0.985 | locus YCR088W, strain abp1, stronger effect = lower value 0.993 | locus YDL005C, strain med2, stronger effect = lower value 0.973 | locus YDL035C, strain GPR1, stronger effect = lower value 1.04 | locus YDL040C, strain nat1, stronger effect = lower value 0.986 | locus YDL074C, strain BRE1, stronger effect = lower value 1.04 | locus YDL101C, strain DUN1, stronger effect = lower value 1.02 | locus YDL185W, strain tfp1, stronger effect = lower value 1.03 | locus YDL192W, strain arf1, stronger effect = lower value 1.04 | locus YDR001C, strain nth1, stronger effect = lower value 0.976 | locus YDR069C, strain doa4, stronger effect = lower value 0.983 | locus YDR101C, strain arx1, stronger effect = lower value 1.04 | locus YDR137W, strain rgp1, stronger effect = lower value 0.957 | locus YDR159W, strain sac3, stronger effect = lower value 1.05 | locus YDR162C, strain NBP2, stronger effect = lower value 1.01 | locus YDR195W, strain ref2 0.957 | locus YDR297W, strain sur2, stronger effect = lower value 0.988 | locus YDR318W, strain mcm21, stronger effect = lower value 1.02 | locus YDR334W, strain swr1, stronger effect = lower value 0.99 | locus YDR335W, strain msn5, stronger effect = lower value 0.979 | locus YDR388W, stronger effect = lower value 1.02 | locus YDR392W, strain spt3, stronger effect = lower value 0.88 | locus YDR502C, strain sam2, stronger effect = lower value 1.04 | locus YEL003W, strain gim4, stronger effect = lower value 1.01 | locus YEL037C, strain rad23, stronger effect = lower value 0.985 | locus YEL061C, strain CIN8 (second series), stronger effect = lower value 0.987 | locus YEL061C, strain CIN8, stronger effect = lower value 1.02 | locus YER015W, strain faa2, stronger effect = lower value 0.987 | locus YER016W, strain bim1, stronger effect = lower value 0.981 | locus YER110C, stronger effect = lower value 1.03 | locus YER111C, strain swi4, stronger effect = lower value 0.974 | locus YER155C, strain BEM2 (second series), stronger effect = lower value 1 | locus YER155C, strain BEM2, stronger effect = lower value 1.02 | locus YER167W, strain BCK2, stronger effect = lower value 1.04 | locus YFR010W, strain ubp6, stronger effect = lower value 1.01 | locus YGL078C, strain dbp3, stronger effect = lower value 1.02 | locus YGL086W, strain mad1, stronger effect = lower value 1.04 | locus YGL167C, strain pmr1, stronger effect = lower value 0.957 | locus YGL173C, strain kem1, stronger effect = lower value 1 | locus YGL227W, strain vid30, stronger effect = lower value 0.994 | locus YGL240W, strain doc1, stronger effect = lower value 1.02 | locus YGL248W, strain PDE1, stronger effect = lower value 1.02 | locus YGL253W, strain hxk2, stronger effect = lower value 1.02 | locus YGR135W, strain pre9, stronger effect = lower value 1.05 | locus YGR252W, strain gcn5, stronger effect = lower value 1 | locus YHR013C, strain ard1, stronger effect = lower value 0.935 | locus YHR027C, strain rpn1, stronger effect = lower value 0.965 | locus YHR030C, strain SLT2, stronger effect = lower value 1.02 and 1.06 | locus YHR079C, strain IRE1 (second series), stronger effect = lower value 1.02 | locus YHR079C, strain IRE1, stronger effect = lower value 1.04 | locus YHR094C, strain hxt1, stronger effect = lower value 1.02 | locus YHR129C, strain ARP1, stronger effect = lower value 1.03 | locus YHR142W, strain chs7, stronger effect = lower value 0.958 | locus YHR200W, strain rpn10, stronger effect = lower value 1.03 | locus YIL066C, strain RNR3, stronger effect = lower value 1 | locus YIL073C, strain SPO22, stronger effect = lower value 1.1 | locus YIL125W, strain kgd1, stronger effect = lower value 1.03 | locus YIR030C, strain dcg1, stronger effect = lower value 1.02 | locus YJL092W, strain hpr5, stronger effect = lower value 0.99 | locus YJL095W, strain BCK1 (second series), stronger effect = lower value 0.99 | locus YJL095W, strain BCK1, stronger effect = lower value 1.08 and 1.04 | locus YJL115W, strain asf1, stronger effect = lower value 0.977 | locus YJL129C, strain trk1, stronger effect = lower value 0.979 | locus YJL134W, strain LCB3, stronger effect = lower value 1.03 | locus YJL154C, strain vps35, stronger effect = lower value 0.987 | locus YJL164C, strain tpk1, stronger effect = lower value 0.95 | locus YJL166W, strain qcr8, stronger effect = lower value 1 | locus YJL168C, strain set2, stronger effect = lower value 1.03 | locus YJL187C, strain SWE1 (second series), stronger effect = lower value 1.06 | locus YJL187C, strain SWE1, stronger effect = lower value 0.993 | locus YJR043C, strain POL32, stronger effect = lower value 1.04 | locus YJR066W, strain TOR1, stronger effect = lower value 1 | locus YKL009W, strain mrt4, stronger effect = lower value 0.994 | locus YKL068W, stronger effect = lower value 1.01 | locus YKL085W, strain MDH1 (second series), stronger effect = lower value 1.02 | locus YKL085W, strain MDH1, stronger effect = lower value 1.02 | locus YKL160W, strain elf1, stronger effect = lower value 0.948 | locus YKL190W, strain CNB1, stronger effect = lower value 1.07 | locus YKR001C, strain vps1, stronger effect = lower value 1.06 | locus YKR026C, strain gcn3, stronger effect = lower value 0.996 | locus YKR091W, strain srl3, stronger effect = lower value 0.973 | locus YLL001W, strain dnm1, stronger effect = lower value 0.932 | locus YLL026W, stronger effect = lower value 0.986 | locus YLL041C, strain sdh2, stronger effect = lower value 0.984 | locus YLR027C, strain aat2, stronger effect = lower value 1 | locus YLR039C, strain RIC1, stronger effect = lower value 1.08 | locus YLR058C, strain SHM2, stronger effect = lower value 1.02 | locus YLR102C, strain apc9, stronger effect = lower value 1.03 | locus YLR113W, strain HOG1, stronger effect = lower value 1.02 | locus YLR221C, strain rsa3, stronger effect = lower value 1.03 | locus YLR258W, strain gsy2, stronger effect = lower value 0.962 | locus YLR262C, strain YPT6 (second series), stronger effect = lower value 0.984 | locus YLR262C, strain YPT6, stronger effect = lower value 1.17 | locus YLR268W, strain sec22, stronger effect = lower value 1.06 | locus YLR320W, strain mms22, stronger effect = lower value 1.02 | locus YLR330W, strain CHS5, stronger effect = lower value 1.06 | locus YLR342W, strain FKS1 (second series), stronger effect = lower value 1.04 | locus YLR342W, strain FKS1, stronger effect = lower value 0.989 | locus YLR357W, strain rsc2, stronger effect = lower value 1 | locus YLR370C, strain arc18, stronger effect = lower value 0.981 | locus YLR371W, strain rom2, stronger effect = lower value 1.03 | locus YLR384C, strain iki3, stronger effect = lower value 0.964 | locus YLR418C, strain cdc73, stronger effect = lower value 1.05 | locus YML016C, strain PPZ1, stronger effect = lower value 1.02 | locus YML032C, strain rad52, stronger effect = lower value 1.01 | locus YML120C, strain ndi1, stronger effect = lower value 0.96 | locus YML124C, strain tub3, stronger effect = lower value 1.02 | locus YMR058W, strain fet3, stronger effect = lower value 0.997 | locus YMR078C, strain ctf18, stronger effect = lower value 1.03 | locus YMR125W, strain sto1, stronger effect = lower value 0.978 | locus YMR129W, stronger effect = lower value 1.02 | locus YMR205C, strain PFK2, stronger effect = lower value 0.993 | locus YMR223W, strain ubp8, stronger effect = lower value 1.03 | locus YMR231W, strain pep5, stronger effect = lower value 0.993 | locus YMR263W, strain SAP30, stronger effect = lower value 1.04 | locus YMR307W, strain GAS1, stronger effect = lower value 1.1 | locus YNL067W, strain RPL9B, stronger effect = lower value 1.09 | locus YNL071W, strain lat1, stronger effect = lower value 0.991 | locus YNL183C, strain NPR1, stronger effect = lower value 0.999 | locus YNL209W, strain ssb2, stronger effect = lower value 0.978 | locus YNL233W, strain BNI4, stronger effect = lower value 1.08 | locus YNL248C, strain rpa49, stronger effect = lower value 1.03 | locus YNL250W, strain rad50, stronger effect = lower value 1.03 | locus YNL271C, strain bni1, stronger effect = lower value 1.02 | locus YNL298W, strain CLA4, stronger effect = lower value 1 | locus YNL307C, strain MCK1, stronger effect = lower value 1.03 | locus YNL322C, strain KRE1 (second series), stronger effect = lower value 0.982 | locus YNR049C, strain mso1, stronger effect = lower value 0.989 | locus YNR052C, strain pop2, stronger effect = lower value 1.02 | locus YOL012C, strain htz1 0.914 | locus YOL147C, strain pex11, stronger effect = lower value 1.03 | locus YOR001W, strain rrp6, stronger effect = lower value 1.02 | locus YOR061W, strain CKA2, stronger effect = lower value 1.02 | locus YOR069W, strain VPS5, stronger effect = lower value 1.02 | locus YOR070C, strain gyp1, stronger effect = lower value 1.01 | locus YOR080W, strain dia2, stronger effect = lower value 0.995 | locus YOR083W, strain WHI5, stronger effect = lower value 0.948 | locus YOR106W, strain vam3, stronger effect = lower value 0.909 | locus YOR136W, strain idh2, stronger effect = lower value 1.04 | locus YOR144C, strain elg1, stronger effect = lower value 1.02 | locus YOR184W, strain ser1, stronger effect = lower value 1.04 | locus YOR231W, strain MKK1, stronger effect = lower value 1.07 | locus YOR265W, strain rbl2, stronger effect = lower value 0.983 | locus YOR270C, strain vph1, stronger effect = lower value 0.982 | locus YOR290C, strain snf2, stronger effect = lower value 0.927 | locus YOR316C, strain cot1, stronger effect = lower value 1.02 | locus YPL051W, strain arl3, stronger effect = lower value 0.954 | locus YPL055C, strain LGE1, stronger effect = lower value 1.06 | locus YPL078C, strain atp4, stronger effect = lower value 0.936 | locus YPL106C, strain sse1, stronger effect = lower value 0.978 | locus YPL240C, strain hsp82, stronger effect = lower value 0.991 | locus YPL256C, strain CLN2, stronger effect = lower value 1.04 | locus YPR119W, strain clb2, stronger effect = lower value 1.02 | locus YPR141C, strain kar3, stronger effect = lower value 1.03 | locus YPR163C, strain tif3, stronger effect = lower value 1.03 | locus YPR167C, strain met16, stronger effect = lower value 1.02 | strain wtn01, stronger effect = lower value 1.05
